Anthrax LF inh2 = inhibitors of Bacillus anthracis lethal factor protease. inhibition, % at 10 µM. P15917. multiplex microsphere protease cleavage assay, LF. 360,000 tested, 0.12% active; note: plate controls were buffer without enzyme for full effect and enzyme alone for no effect
Target sequence (P15917 whole entry, looked up): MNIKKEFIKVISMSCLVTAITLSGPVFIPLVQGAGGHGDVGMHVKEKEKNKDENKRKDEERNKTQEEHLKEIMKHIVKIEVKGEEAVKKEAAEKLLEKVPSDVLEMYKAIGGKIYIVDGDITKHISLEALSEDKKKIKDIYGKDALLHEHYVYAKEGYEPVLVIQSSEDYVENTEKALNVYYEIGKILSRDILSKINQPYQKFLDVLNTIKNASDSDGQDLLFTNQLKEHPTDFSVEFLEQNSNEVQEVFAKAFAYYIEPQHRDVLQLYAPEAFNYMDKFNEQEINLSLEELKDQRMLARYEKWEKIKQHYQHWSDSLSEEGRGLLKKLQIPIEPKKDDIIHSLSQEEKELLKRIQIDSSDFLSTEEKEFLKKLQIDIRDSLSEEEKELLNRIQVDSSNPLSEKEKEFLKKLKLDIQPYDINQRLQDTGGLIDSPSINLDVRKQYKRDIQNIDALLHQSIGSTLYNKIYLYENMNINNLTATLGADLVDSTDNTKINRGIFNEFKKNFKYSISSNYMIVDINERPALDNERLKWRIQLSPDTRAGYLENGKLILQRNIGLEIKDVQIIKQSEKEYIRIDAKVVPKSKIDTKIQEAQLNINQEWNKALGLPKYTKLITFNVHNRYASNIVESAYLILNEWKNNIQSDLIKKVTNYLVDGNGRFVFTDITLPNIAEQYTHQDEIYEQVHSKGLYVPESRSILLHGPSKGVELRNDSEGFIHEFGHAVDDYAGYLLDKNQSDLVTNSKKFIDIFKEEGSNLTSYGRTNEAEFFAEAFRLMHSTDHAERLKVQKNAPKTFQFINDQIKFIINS
BoNT-A LC inh2 = inhibitors of Botulinum neurotoxin A light chain protease; inhibition, % at 10 µM; multiplex microsphere protease substrate cleavage, flow cytometry; AID 588499; 360,000 tested, 0.17% active; note: plate controls were buffer without enzyme for full effect and enzyme alone for no effect
Autofluor counter = compound fluorescence in toxin protease inhibitor counterscreen. compound autofluorescence counterscreen, microsphere flow cytometry; active compounds read high. 360,000 tested, 3.1% active. fluorescence intensity (no concentration beside the values); in the data active = fluorescence intensity above about 16000; inconclusive = no clear call, values can overlap the other calls
BoNT F protease = BoNT F light chain protease inhibition | 360,000 tested, 0.22% active | inhibition, % at 10 µM | Multiplex microsphere protease cleavage assay, flow cytometry | AID 588497; in the data active = inhibition above about 35%, passing the limit was not always enough; inconclusive = no clear call, values can overlap the other calls; note: plate controls were buffer without enzyme for full effect and enzyme alone for no effect
The depositor's hits bear a star; u = inconclusive. Hits are enriched below; roughly 3.5% of the tested compounds scored in any of these assays. Cut-off read from the data, not from the text of the source, unless noted: active = inhibition above about 30%; inconclusive = no clear call, values can overlap the other calls; inactive = below that.

SMILES	Anthrax LF inh2	BoNT-A LC inh2	Autofluor counter	BoNT F protease
CCCn1c(=O)c(C(=O)NCCc2ccc(OC)cc2)c(O)c2ccccc21	-11.2	-1.6	3767	u
Cc1nc(=S)n(-c2ccccc2)[nH]1	-3.9	-0.5	4287	u
CCOC(=O)c1c(C)c(C(=O)NCc2cccs2)c(C)n1CC	-0.8	0.9	20405*	2.1
COc1ccccc1CN(C(=O)c1cnccn1)C(C(=O)NC1CCCCC1)c1cc(OC)c(OC)c(OC)c1 (stereo not drawn)	-11.6	-2.9	3885	-3.4
COc1ccc(C(=O)CSc2nnc(CCc3ccccc3)n2-c2ccccc2)cc1	-1.0	-1.9	24111*	-3.8
CSc1ccc(CN2CCN(S(=O)(=O)Cc3ccccc3)CC2)cc1	-27.9	-103.3	27972*	-165.3
COc1cc2c(cc1OC)C1(NCC2)C(=O)Nc2ccccc21 (stereo not drawn)	0.4	-1.9	16750*	-5.0
CCCNC(=O)CN1C(=O)c2ccccc2Sc2ncccc21	29.6*	2.4	3990	-0.6
CSCCC(NC(=O)C1CCC(C)CC1)C(=O)NCCN1CCOCC1 (stereo not drawn)	1.9	0.5	22383*	-0.1
O=C(c1ccc2c(c1)N(Cc1ccccc1)C(=O)c1ccccc1S2)N1CCCC1	0.9	u	21624*	4.1
CCOC(=O)c1c(C)c(C(=O)NCCN2CCOCC2)c(C)n1C	-14.1	12.6	13279	13.0
Nc1cc(=O)[nH]c(SCC(=O)Nc2ccc(N3CCOCC3)cc2)n1	-2.8	0.4	3643	-8.1
Cc1ccc(NC(=O)NCCCN2CCCC2=O)cc1	-1.5	2.3	22287*	1.2
O=C(Nc1ccc(N2C(=O)CCC2=O)cc1Cl)c1cccs1	1.0	-0.5	3283	4.2
COCCCNC(=O)c1ccc2c(c1)CCN2S(C)(=O)=O	2.1	3.9	22130*	3.4
Cc1cccc(C)c1NC(=O)C1(NC(=O)C2CCCN2C(=O)OC(C)(C)C)CCCCC1 (stereo not drawn)	0.1	2.2	21811*	3.5
COC(=O)c1sccc1-c1ccc(C(=O)Nc2cccnc2)o1	-9.2	1.7	21993*	2.2
COC(=O)C1=CN(c2cccc(C)c2)C=C(C(=O)OC)C1c1cc(OC)c(O)c([N+](=O)[O-])c1	-0.2	1.6	22321*	1.8
CN(CCOc1ccc(Cl)cc1)C(=O)CN1C(=O)NC2(CCCC2)C1=O	0.2	-1.5	6525	-12.8
O=C(c1ccc2c(c1)OCCO2)N1CCN(c2ccccn2)CC1	-10.3	-38.5	17835*	-60.2
O=C(NC(=S)Nc1nc(-c2ccc(Br)cc2)cs1)c1cccnc1	-2.2	-1.0	23721*	-2.1
CC(C)c1ccc(NC(=O)COC(=O)[C@@H]2CCCN2C(=O)c2cccs2)cc1	-12.0	-1.0	3615	-8.6
COc1ccc(S(=O)(=O)Nc2ccccc2OC)cc1C	-4.3	-0.8	6268	-7.3
COc1cc2c(cc1OC)CN(C(C)C(=O)Nc1ccc(NC(C)=O)cc1)CC2 (stereo not drawn)	-4.6	-3.7	17392*	-7.6
CCc1ccc(CCC(=O)Nc2nnc(CC)s2)o1	-1.5	-0.1	16177*	1.6
SMILES	Anthrax LF inh2	BoNT-A LC inh2	Autofluor counter	BoNT F protease
CCOC(=O)c1cccc(S(=O)(=O)N(CCO)Cc2cc3cc(OC)ccc3[nH]c2=O)c1	-2.4	0.5	9606	-2.6
Cc1ccc(C(=O)Nc2nnc(C3CCCCC3)s2)o1	-4.1	-1.0	23882*	-4.1
C=C1CCN([C@@H](Cc2ccccc2)C(=O)NCc2ccc(Cl)cc2)S(=O)(=O)c2ccccc21	-4.6	-0.1	4056	-10.0
C=C(C)[C@H]1CC=C(C)C(=O)C1	-6.4	-0.6	6151	-8.8
O=C(NCCc1ccccc1Cl)C1CCC(=O)N(C2CCCCCC2)C1 (stereo not drawn)	-0.7	0.3	4182	5.6
COc1cccc2cc(C(=O)OCC(=O)NCc3ccc4c(c3)OCO4)c(=O)oc12	-3.5	-1.1	6151	-12.1
COc1ccc(N2CCN(c3nc(NCCc4ccc(OC)c(OC)c4)nc(OC)n3)CC2)cc1	-4.9	u	22889*	-0.3
CCc1ccccc1NC(=O)Cn1nnc(-c2cccnc2)n1	-0.6	0.4	22832*	1.6
OC1(c2ccc(Br)cc2)CCNCC1	0.3	0.2	11516	1.6
Cc1ccc(NC(=O)COC(=O)Cn2c(C)csc2=O)cc1C	-5.8	-2.8	17233*	-9.3
CCOC(=O)C(C)n1cnc2c(nnn2Cc2ccc(Cl)cc2)c1=O (stereo not drawn)	1.1	-0.1	7834	3.0
CCOc1ccc(NC(=O)CCn2ccnc2)cc1	-2.9	0.1	3549	3.9
Cc1coc2c1c(C)cc1oc(=O)c(Cc3ccccc3)c(C)c12	-0.6	-2.2	24793*	-3.5
CC(=O)N[C@@H](Cc1c[nH]c2ccccc12)C(=O)NCc1ccccc1	0.3	-1.7	4778	-3.6
CN(c1ccccc1)S(=O)(=O)c1cc(C(=O)Nc2ccccc2N2CCOCC2)ccc1Cl	-13.2	-0.3	3898	-3.5
COC(=O)c1ccc(OCCn2cnc3ccccc3c2=O)cc1	-0.8	-0.7	19676*	-1.1
COc1cccc(OC)c1C(=O)Nc1nc(N)n(-c2ccccc2)n1	-3.5	-3.5	17413*	-5.8
CCOC(=O)C1CCN(C(=O)c2sccc2Cl)CC1	2.0	-0.2	6943	-4.1
CC1CC(NC(=O)C2(C)CC2(Cl)Cl)CC(C)(C)C1 (stereo not drawn)	-15.0	4.9	20800*	6.3
COc1ccc(C(=O)Nc2ccccc2-c2nnn(CC(=O)Nc3ccc4c(c3)OCCO4)n2)cc1	0.3	-0.8	20699*	-0.7
COc1ccc(CCNC(=O)c2cc(-c3cc(Cl)ccc3O)n[nH]2)cc1OC	-10.0	-0.8	4488	-7.1
O=C(Cn1cc(COc2ccc(Br)cc2[N+](=O)[O-])nn1)c1ccc(O)cc1	-0.3	0.0	3733	-3.6
COc1ccc(N2CCN(Cc3nc(-c4ccc(Cl)cc4Cl)no3)CC2)cc1	-5.7	-2.0	20566*	-6.6
CCOC(=O)C=C(C(=O)OCC)C(=O)OCC	-0.2	-0.6	4493	-3.6
O=C(COc1ccccc1)Nc1nc(-c2ccc(S(=O)(=O)N3CCOCC3)cc2)cs1	0.1	0.5	4490	3.3
SMILES	Anthrax LF inh2	BoNT-A LC inh2	Autofluor counter	BoNT F protease
CCOC(CNC(=O)c1ccc2c(c1)nc(C)n2-c1cccc(F)c1)OCC	-3.5	-0.9	23358*	-3.6
CC(NC(=O)c1ccc(Br)cc1)c1ccccc1 (stereo not drawn)	1.7	0.4	2520	-1.6
Cn1nnc(NC(=S)NC(=O)c2cccc3ccccc23)n1	-1.5	-1.2	5852	2.2
CC(=O)N1CCN(C(=O)c2cc3ccccc3o2)CC1	8.1	-4.7	4079	-13.3
Cc1cc(C)nc(N/C(=N\S(=O)(=O)Cc2ccccc2)Nc2cccc(Cl)c2C)n1	-1.9	0.0	21814*	-0.8
CCOc1ccccc1NC(=O)c1cnccn1	-1.8	-0.9	4300	-2.3
COc1ccc(CNc2ncc(-c3ccccc3)n2C)cc1	1.9	1.4	3144	u
CCOC(=O)C1CCCN(C(=O)c2csc(-c3ccc4c(c3)CCO4)n2)C1 (stereo not drawn)	-6.2	0.3	5569	4.0
COc1cccc(-c2nnc(SCC(=O)N(C(C)C)C(C)C)o2)c1	-2.6	u	24162*	-4.6
CCN(CC)C(=O)C1CCCN(Cc2ccc3c(c2)OCO3)C1 (stereo not drawn)	-5.5	0.0	2466	3.8
COC(=O)/C(=C1/Oc2ccc(C(C)(C)C)cc2S1)C(F)(F)F	-1.1	-0.5	2618	2.3

Source: PubChem
